# Assay outcomes: PubChem BioAssay, several laboratories
# Hits are enriched below; roughly 3.9% of the tested compounds scored in any of these assays.
# Mtb FBA inh: Mtb fructose-bisphosphate aldolase inhibition | AID 588726 | inhibition, % at 1 µM | P9WQA3 | 360,000 tested, 2.3% active | purified M. tuberculosis FBA, fluorescence read-out; in the data active = inhibition above about 27%;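 note: 0% = vehicle and 100% = reference inhibitor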
# Target sequence (P9WQA3 whole entry, looked up): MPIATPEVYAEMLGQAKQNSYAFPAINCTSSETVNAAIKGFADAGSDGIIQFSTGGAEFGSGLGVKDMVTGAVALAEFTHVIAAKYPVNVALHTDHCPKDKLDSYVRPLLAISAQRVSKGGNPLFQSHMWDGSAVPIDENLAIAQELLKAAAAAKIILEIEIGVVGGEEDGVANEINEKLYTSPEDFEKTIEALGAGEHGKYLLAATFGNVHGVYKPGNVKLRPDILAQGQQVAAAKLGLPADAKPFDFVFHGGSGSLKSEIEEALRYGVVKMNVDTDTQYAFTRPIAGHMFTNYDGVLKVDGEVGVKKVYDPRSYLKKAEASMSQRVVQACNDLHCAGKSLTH
# SARS 3CLpro inh: SARS-CoV 3CLpro protease inhibition. recombinant SARS-CoV 3CLpro, quenched FRET peptide cleavage. AID 1706. 290,000 tested, 0.14% active. inhibition, % at 6 µM; in the data active = inhibition above about 12%
# GDH-TPI inh: inhibits GDH-TPI coupling enzymes, artifact for Mtb FBA screen; AID 588335; inhibition, % at 4.8 µM; GDH-TPI coupled enzyme counterscreen, NADH absorbance; 360,000 tested, 1.2% active; in the data active = inhibition above about 30%;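 note: 0% = DMSO wells and 100% = wells lacking the enzyme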
# PrPC surface inh: inhibitors of human cell surface prion protein PrPC; TR-FRET read-out; inhibition, % at 13.8 µM; 370,000 tested, 0.43% active; P04156; in the data active = inhibition above about 24%; note: 0% = median of the test wells and 100% = reference compound wells
# Vc quorum ag: quorum light induction in luxS cqsA deficient V. cholerae. V. cholerae BH1578 lux reporter, luminescence, 6 h. activation, % at 18.7 µM. 350,000 tested, 0.16% active. AID 588436; in the data active = activation mostly above about 9.7%, no sharp cut-off
# * = called active by the depositor; i = inactive; . = no result given; + = active, no number.
SMILES,Mtb FBA inh,SARS 3CLpro inh,GDH-TPI inh,PrPC surface inh,Vc quorum ag
O=C(NN1C(=O)c2ccccc2NC1c1ccco1)c1ccccc1 (stereo not drawn),6.7,2.9,10.4,-5.0,-0.9
COc1ccc(C(=O)N/N=C/c2cccc3cccnc23)cc1,1.3,-2.5,10.3,18.0,i
CC(C)(C)c1cc[n+](-c2[nH]c(=O)sc2/C=N/NC([S-])=Nc2ccccc2)cc1,-8.1,-6.0,36.8*,-27.1,-0.5
COc1ccc(-c2cn3ccccc3n2)cc1OC,158.6*,-2.8,5.6,-2.7,-0.2
CCOC(=O)c1cc2c(ccc3ccccc32)oc1=O,+,-2.9,6.7,-3.9,i
Cc1sc2ncnc(Sc3nnnn3-c3ccccc3)c2c1C,27.4*,-2.4,9.4,0.9,i
COc1cc(/C=N/n2nnnc2N)ccc1O,2.3,-5.0,43.6*,-4.1,-0.3
Cc1onc(-c2ccccc2Cl)c1C(=O)N1CCCc2ccccc21,-2.8,4.2,5.0,2.5,i
COc1ccccc1CNC(=O)c1c(N)n(CCCN2CCOCC2)c2nc3ccccc3nc12,82.2*,2.0,13.7,-15.5,i
Cc1ccccc1CN1[C@@H](C)[C@H](c2ccccc2)Oc2cccc(N3CCCC3)c2S1(=O)=O,.,.,.,-2.3,.
CCN(C(=O)[C@@H](C1CC1)[C@@H](O)c1ccc(C(C)=O)cc1)c1ccccc1,.,.,.,-5.5,.
COc1ccc(-c2cc(=O)c3cc(OC)ccc3o2)cc1,25.9,2.7,4.9,3.6,-0.2
Cc1ccc2[nH]c3c(N4CCN(Cc5ccc6c(c5)OCO6)CC4)ncnc3c2c1,.,2.5,.,6.4,.
Cc1csc(NC(=O)/C=C/c2ccco2)n1,-3.9,3.1,33.0*,-4.4,-0.2
CSc1ccc(CN2CCN(C(=O)Cc3ccccc3)CC2)cc1,2.3,.,31.0*,4.4,-1.1
COc1ccc(/C=N/NC(=O)c2cc3c(OC)ccc(OC)c3[nH]2)cc1O,-3.4,-7.5,43.4*,-6.0,-2.2
N#CCCN(C(=O)COC(=O)/C=C/c1cccs1)c1ccccc1,-3.1,.,12.3,-2.8,1.0
CC1CCN(CCCNC(=O)c2coc3nc4ccccc4nc23)CC1,+,5.8,7.5,-2.1,.
CN(C)CCN[C@H]1CCC2C3CC=C4C[C@@H](O)CC[C@]4(C)C3CC[C@@]21C (stereo partly drawn),-3.0,.,6.5,-3.2,-8.3
CC(=O)Cc1nsc(NC(=O)c2ccc(-c3cc(Cl)ccc3Cl)o2)n1,10.5,0.6,45.9*,2.9,-0.3
CC1CC(C)CN(C(=O)COC(=O)c2nccnc2N)C1 (stereo not drawn),180.4*,.,1.0,-0.8,1.0
COc1cc(/C=C/C(=O)OCC(=O)NC2CCCCCCC2)ccc1O,5.6,.,33.0*,-1.5,-13.4
O=C(NCCC(=O)N1CCCCCCC1)c1ccc(Br)cc1,0.4,.,-9.9,4.4,-0.6
CC(=O)Nc1ccc(S(=O)(=O)N(C)c2ccc(OCC(=O)NCCc3ccccc3F)cc2)cc1,0.5,.,7.4,-1.1,-1.5
Cc1cc(C)nc(N/N=C/c2ccc(N3CCOCC3)cc2)n1,-0.3,-5.1,35.3*,-8.0,i
SMILES,Mtb FBA inh,SARS 3CLpro inh,GDH-TPI inh,PrPC surface inh,Vc quorum ag
N=c1c(S(=O)(=O)c2ccc(Br)cc2)cc2c(=O)n3ccccc3nc2n1Cc1ccccc1,1.1,-2.0,6.3,-0.5,i
Cc1cccc(NC(=O)CSc2nnc(-c3cccnc3)n2Cc2ccco2)c1C,.,.,.,2.2,.
Cc1cccc(C(=O)NCC(=O)NCC(c2cccs2)N2CCOCC2)c1 (stereo not drawn),0.0,.,-5.0,-3.6,-0.7
CN=C1SC(CC(=O)Nc2ccccc2F)C(=O)N1/N=C/c1ccc(O)c(OC)c1 (stereo not drawn),2.9,4.3,51.6*,-22.0,i
CN(C)CCCNc1nc(N)c([N+](=O)[O-])c(NCc2ccccc2)n1,0.9,4.8,41.0*,-7.8,-0.8
CC(=O)N=C1SC2CS(=O)(=O)CC2N1c1ccc(-c2nc3ccc(C)cc3s2)cc1 (stereo not drawn),.,-3.1,.,.,.
Cc1cccc2cc(C#N)c(NCc3ccccc3)nc12,29.7*,1.3,-0.9,-1.3,-0.5
COc1ccc(-c2cc(C(=O)Oc3ccc([N+](=O)[O-])cc3)c3ccccc3n2)cc1,+,2.0,22.8,-9.4,-0.3
c1ccc2c(-c3nc4ncccc4o3)cccc2c1,+,-3.5,-1.6,-14.3,-0.2
CCN1CCc2nc(NC(=O)c3ccccc3)sc2C1,-0.7,-0.7,32.5*,-11.7,-2.8
NC(=O)c1ccccc1N=Cc1ccccn1,7.6,0.0,4.2,1.1,i
CC(C)C[C@@H](CC#N)N1CCN(Cc2ccccc2)CCC1=O,-0.9,-2.8,3.1,-8.6,i
CCC(C)NC(=O)c1cc2cc3ccc(OC)cc3nc2s1 (stereo not drawn),109.7*,-1.3,27.4,-17.4,-0.7
O=C(c1cccnc1)c1cc2ccccc2[nH]1,0.2,-0.3,34.6*,-8.4,-0.2
COc1ccc(CNC(=O)c2ccc(Cl)c(S(=O)(=O)N3CCCCCC3)c2)cc1,-3.8,.,9.1,0.8,-0.7
COc1ccc(-c2cc(=O)oc3cc(OCC(=O)NCC4CCC(C(=O)O)CC4)ccc23)cc1 (stereo not drawn),5.8,-0.4,33.3*,-23.6,-0.6
C=CCNC(=S)N/N=C/c1cn(C)c2ccccc12,0.7,2.4,32.2*,12.1,-0.2
Cc1ccc(CCNC(=O)C2CCCN(S(=O)(=O)c3c(C)noc3C)C2)cc1 (stereo not drawn),2.7,0.4,6.9,2.6,.
COc1ccc(C(=O)NNC(=S)NC(=O)/C=C/c2cccs2)cc1,0.5,0.8,0.3,5.5,i
CCOc1ccc2c(c1)c(=O)c(S(=O)(=O)c1ccc(CC)cc1)cn2C,2.1,-5.7,-0.4,-2.5,-0.6
O=C(OCC(=O)N1CCCCCC1)c1cccc(Cl)c1,-2.0,.,1.0,2.1,-1.0
Oc1ccc2c(ccc3[nH]cnc32)c1,3.0,3.3,2.5,5.0,-0.9
COc1ccc(S(=O)(=O)NN(C)C)cc1N(C)S(=O)(=O)c1ccc(Cl)cc1,1.8,-6.8,2.2,-2.8,-0.5
N#Cc1cc2c(=O)n3ccccc3nc2n(CCCN2CCOCC2)c1=O,+,-4.4,13.8,-26.6,-6.7
COc1ccc(/C=C2\SC(N3CCCCC3)=NC2=O)cc1,2.2,1.0,47.4*,-2.5,i
COc1ccc(C2=CC(=O)CCC2)cc1,-1.7,.,18.5,-11.0,2.9
O=C(NN1C(=O)c2ccccc2NC1c1cccnc1)c1ccccc1 (stereo not drawn),10.1,3.6,2.2,2.6,-0.6
C#CCN1CC(COc2ccccc2)Oc2cccc(Oc3ccc(OC)cc3)c2S1(=O)=O (stereo not drawn),.,.,.,0.9,.
CNc1nc2sc3c(c2c(=O)n1C)CC(C)(C)SC3,184.9*,-1.6,8.2,-6.4,.
